The list is not random: actives were taken first. Their share in the collection is about 12%.
Shiga inhibitor = Shiga toxin inhibition; inhibition, % at 38.7 µM; Vero cells, Shiga toxin protein synthesis inhibition reporter; AID 2315; 290,000 compounds, 9.2% hits; in the data active means inhibition mostly above about 28%, no sharp cut-off; inactive means mostly below about 43%
FMDV inh = foot and mouth disease virus antiviral activity. FMDV antiviral cell-based qHTS. Potency, µM (series often up to 57.9 µM), most hits filed as inhibitors. 410,000 compounds, 1.2% hits. AID 1159524; calls by dose curve; tested in HEK293T cells; further: read-out not given here; nearly all actives have a fitted effect of over 45% in size
Sm TGR inh = inhibitors of Schistosoma mansoni thioredoxin glutathione reductase | Potency, µM (top dose mostly 114 µM), hits mostly inhibitors | 360,000 compounds, 3% hits | purified TGR, DTNB reduction, TNB absorbance 405 nm; active means well fitted inhibition curve with a large enough effect; inconclusive means small, poorly fitted or top-dose-only effect; inactive means no such curve, though single readings can be large or run the other way; further: nearly all actives have a fitted effect of over 60% in size
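Kinetic colorimetric format: TGR-catalysed, NADPH-driven DTNB reduction monitored via TNB absorbance. Enzyme dispensed at 20 nM; compound exposure 15 min at room temperature before reaction start.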
CHX counter = counter-screen hit for Shiga toxin inhibitors, cycloheximide; AID 2314; 300,000 compounds, 12% hits; max response, %; cell reporter, cycloheximide protein synthesis inhibition counterscreen; in the data active means max response mostly above about 13%, no sharp cut-off; inactive means mostly below about 14%; further: read at 38.3 µM for the half of the compounds with a filed dose
Numbers stand for hits; . = inactive; ? = inconclusive; / = no result given; [ ] = another dose, or the depositor's remark.

SMILES	Shiga inhibitor	FMDV inh	Sm TGR inh	CHX counter
O=C(NCc1cccnc1)c1sc2cc(Cl)ccc2c1Cl	.	.	.	.
Cc1ccc(CNC(=O)Nc2ccc(OC(F)(F)F)cc2)n1C	.	.	?	.
COc1cc(OC)c(OC)cc1CNCCCSc1nnnn1C	/	.	.	/
Cc1ccc(-n2nc3c(N4CCC(C(=O)NCCc5cccs5)CC4)nnc(C)c3c2C)cc1	.	25µM	.	.
COc1ccc2cc3cc(C(=O)N4CCN(c5ccccc5)CC4)oc3nc2c1	.	.	.	.
COc1cc(=O)n(C)c2c(OCC3OC(C)(C)OC3(C)C)cccc12 (centres undefined)	.	.	.	9.7
Cc1ccsc1C1Nc2ccccc2C(=O)N1O (centres undefined)	46.6	.	.	20.2
COC(=O)c1ccc(C(=O)OC)c(NC2=NS(=O)(=O)c3ccccc32)c1	.	.	.	.
CC(=O)c1c(COC(=O)c2ccco2)nc2ccccc2[n+]1[O-]	.	.	39.8µM	.
C/C(=N/NC(=O)c1ccccn1)c1c[nH]c2ccccc12	92.3	.	.	56.0
COc1ccc(CCNC(=O)c2cccs2)cc1	48	.	.	32
Cc1c(N2C(=O)/C(=C/C3CC=CCC3)SC2=S)c(=O)n(-c2ccccc2)n1C (centres undefined)	.	17.8µM	7.94µM	.
CCCc1cc(=O)[nH]c(Nc2ccc(C)c(O)c2)n1	/	.	.	/
CC(/C=N/n1c(-c2n[nH]c3c2CCC3)n[nH]c1=S)=C\c1ccco1	.	.	35µM	.
Oc1ccc(N=Nc2n[nH]c(-c3ccc(Br)cc3)n2)cc1	.	.	.	19.5
O=C(CSc1nnc(NC(=O)c2ccc(F)cc2F)s1)NC1CCCC1	.	.	.	22
COCCn1c(=O)c(-c2cccc(C#N)c2)nc2cnc(N3CCOCC3)nc21	/	.	/	/
CC(C)(C)OC(=O)NCCC(=O)N/N=C/c1ccc2nccnc2c1	.	.	.	.
Cc1cc(C)c(C(CC(=O)c2cccs2)C(C#N)C#N)c(C)c1 (centres undefined)	84	?	.	61
COC(=O)[C@H](CCSC)NC(=O)c1ccc(NC[C@@H](N)CS)cc1-c1ccccc1	.	/	/	.
CC(=O)NC(c1ccco1)c1cc(Cl)c2ccc(N3CCCCC3)nc2c1O (centres undefined)	/	/	10µM	/
Cc1ccc(N2C(=O)CCSC23C(=O)N(Cc2ccc(F)cc2)c2ccccc23)cc1 (centres undefined)	/	?	.	/
CCN(CC)CCCN1C(=O)C(O)=C(C(=O)c2ccc(C)o2)C1c1ccc(C)o1 (centres undefined)	.	.	50µM	.
COc1ccc(-c2cc3nc(C)c(CCC(=O)N4CCN(c5cccc(Cl)c5)CC4)c(C)n3n2)c(OC)c1	/	.	.	/
O=C(COc1ncnc2ccccc12)N1CCOCC1	.	.	.[11.4 µM]	.
SMILES	Shiga inhibitor	FMDV inh	Sm TGR inh	CHX counter
Nc1n[nH]c(-c2cccc([N+](=O)[O-])c2)n1	.	.	.	.
C/C(=N/NC(=O)c1cccs1)c1cccs1	76	.	.	43
O=C(N/N=C/C=C\c1ccco1)c1cccs1	82	.	11µM	29
CCOC(=O)C1=C(c2ccccc2)NC(N)=NC1c1ccc(OCc2ccc(Cl)cc2)c(OC)c1 (centres undefined)	29.5	.	.	.
O=C(CCN1Cc2ccccc2OC(c2ccccc2F)C1)N1CCC(N2CCCC(O)C2)CC1 (centres undefined)	/	.	/	/
Cc1ccc(CNC2=NCCS2)cc1	.	.	.	17
CCOC(=O)c1sc(Nc2ccc(OCC)cc2)nc1C	.	.	.	.
O=C(c1cc2c(s1)CCCC2)N1CCN(C(=O)C2CCCO2)CC1 (centres undefined)	.	.	.	.
COc1ccc(CNC(=O)c2cc3cc4cc(OC)ccc4nc3o2)cc1	/	.	.	/
O=C(c1cc2c(s1)CCCC2)N1CCC2(CC1)OCCO2	76	.	.	22
Cc1ccc(Nc2nc(-c3sc(N)nc3C)cs2)cc1	46	.	.	40
CCOc1ccccc1C1C(C(N)=O)=C(C)Nc2nc(-c3cccc(C)c3)nn21 (centres undefined)	.	.	40µM	.
Cc1cn2c(=O)c(S(=O)(=O)Nc3ccc(N4CCOCC4)cc3)c(C)nc2s1	/	.	.	/
CCNc1ncc2nc(-c3ccc(OC)cc3)c(=O)n(CCOC)c2n1	/	.	/	/
O=C(c1cccc2ccccc12)C1CCCN(C(=O)CCc2cnccn2)C1 (centres undefined)	.	.	.	15
CCOc1ccc(-c2cc3nc(C4CCN(C(=O)OC(C)(C)C)CC4)c(C(=O)Nc4ccc(C)cc4C)cn3n2)cc1	/	.	.	/
Cc1cc(C(=O)COc2ccc(Cl)cc2Br)c(C)n1C	.	.	.	21.6
CC1=C(C(=O)Nc2cccnc2)C(c2ccc(F)cc2)n2nc(SCc3ccccc3)nc2N1 (centres undefined)	/	.	.	/
CCOc1cccc(Nc2ccc([N+](=O)[O-])cn2)c1	/	.	.	29
Cc1ccc2c(c1C)-c1c(ccc(C)c1C)C(=O)C2=O	/	28µM	/	/
Cc1cc(C)c2c(CN3CCN(C)CC3)cc(=O)oc2c1	.	.	.	.
Cn1c(N/N=C\c2cccc(O)c2)cc(=O)n(C)c1=O	24	.	.	19
COc1ccc(-c2onc(C)c2C)cc1S(=O)(=O)NCc1ccco1	/	.	.	/
O=C(N/N=C/c1c[nH]c2ccccc12)c1ccc(Cl)cc1	71.5	.	.	34.1
COc1ccc(OC)c(/C=C/C(=O)Nc2cccc(S(=O)(=O)NC3=NCCCCC3)c2)c1	/	.	.	/
SMILES	Shiga inhibitor	FMDV inh	Sm TGR inh	CHX counter
Nn1c(SCc2cn3ccsc3n2)nnc1-c1ccncc1	.	.	.	.
O=C1CCC/C1=C\c1ccccc1	.	.	45µM	.
O=C(CC1NCCNC1=O)Nc1ccccc1F (centres undefined)	/	.	.	/
CSc1n[nH]c(/N=C/c2oc(O)c3ccccc23)n1	.	.	.	.
Cc1cc(C(=O)COC(=O)c2ccc[nH]c2=O)c(C)n1C1CC1	58	.	.	27
C/C(=N\NC(=O)c1ccncc1)c1ccc(NC(=O)c2ccc(Cl)cc2)cc1	97	.	.	57
COc1ccc(NC(=O)C2=C(C)Nc3nc(SCc4ccccc4C)nn3C2c2cc(OC)c(O)c(OC)c2)cc1 (centres undefined)	/	.	.	/
CN(C)c1ccc(CNC(=O)C2CCN(c3nnc(-n4cccc4)s3)CC2)cc1	/	.	.	/
COc1ccc2sc3ccccc3c(=O)c2c1	81	.	.	44
CC(C)C(=O)Nc1nc2ccc(S(C)(=O)=O)cc2s1	.	.	/	.
Cc1ccc([N+](=O)[O-])cc1S(=O)(=O)N(C)C	.	/	/	.
O=C(c1cccc(Cl)c1)N1CCCC(C(=O)N2CCCCCC2)C1 (centres undefined)	.	.	.	.
OC(COCC1COc2ccccc2O1)CN1CCN(c2ccccc2F)CC1 (centres undefined)	.	.	.	.
CCOc1ccc(C(=O)NCc2nc3cccnc3n2Cc2cccc(OC)c2)cc1	/	.	.	/
CC(Oc1ccccc1)C(=O)NC1=NCCS1 (centres undefined)	79.5	.	.	38.1
CC(=O)Nc1ccc(Nc2ccccc2)cc1	59	.	.	27
CC(Sc1nc2ccccc2o1)C(=O)O (centres undefined)	79	.	.	37

Screening results as filed in PubChem.
